Results on 86 compounds are retold here after PubChem BioAssay AID504652 (National Center for Advancing Translational Sciences (NCATS), 2011).

Out of some 360,000 compounds screened, about 11,000 (3.1%) were called active. Rule as the data show it: active = activity change below about -30%; inactive = the rest. This excerpt belongs to a sample that is enriched for actives.
% is scaled to controls: 0 for no effect and ±100 for the full control effect.

Chain of D(1A) dopamine receptor (Homo sapiens) (P21728 whole entry, looked up): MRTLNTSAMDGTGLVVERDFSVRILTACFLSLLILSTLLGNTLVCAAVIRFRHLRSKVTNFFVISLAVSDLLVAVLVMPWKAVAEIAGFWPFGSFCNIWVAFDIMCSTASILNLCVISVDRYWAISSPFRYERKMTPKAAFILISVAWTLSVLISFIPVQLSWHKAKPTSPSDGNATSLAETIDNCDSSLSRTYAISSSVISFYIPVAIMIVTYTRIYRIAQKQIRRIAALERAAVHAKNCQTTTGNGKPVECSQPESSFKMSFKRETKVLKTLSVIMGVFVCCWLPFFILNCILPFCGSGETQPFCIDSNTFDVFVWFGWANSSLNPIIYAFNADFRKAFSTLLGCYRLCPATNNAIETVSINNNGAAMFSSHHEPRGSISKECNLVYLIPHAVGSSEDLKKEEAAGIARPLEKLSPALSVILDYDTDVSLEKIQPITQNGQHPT

The target in this experiment is D(1A) dopamine receptor (Homo sapiens) (UniProt P21728). As to the kind of experiment: Antagonist of Human D 1 Dopamine Receptor: qHTS. Conditions: HEK293 TREx D1 cells, calcium flux, dopamine EC80; at 10 µM; active compounds read low. The gist of the method:
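Calcium flux readout: force-coupled, inducible Hek293 Trex D1 line, cells induced overnight at 30 C with tetracycline, dye-loaded 30–90 min at RT. Antagonism scored against EC80 dopamine challenge given 180 s after compound.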
Background: qHTS replaces the single test concentration by a dilution series.
Turning to `COc1ccc(NC(=O)c2c(C)oc3c2CCCC3)cc1`, the activity change, negative = inhibition is -45.1% (active). For `O=C(Nc1nnc(C2CC2)s1)C1=NN(C2CCS(=O)(=O)C2)C(=O)CC1` (stereo unspecified), the activity change, negative = inhibition was -30.2% (active). Take `Cc1ccc(NC(=O)CCCn2c(=O)c3cccn3c3ccccc32)cc1Cl`: the activity change, negative = inhibition is -14.3% (inactive). In the case of `NS(=O)(=O)c1ccc(NS(=O)(=O)/C=C/c2ccccc2)cc1`, the activity change, negative = inhibition was 4.29% (inactive). For `COc1cccc(CNc2nccn(-c3ccc(OC)c(OC)c3)c2=O)c1` the value was 6.9% (inactive); for `O=C1c2cccc3c([N+](=O)[O-])ccc(c23)C(=O)N1CC1CCCO1` (stereo unspecified), -30.6% (active); for `COc1ccc(OC)c(NC(=O)Cn2c(=O)n(Cc3ccccc3)c(=O)c3ccccc32)c1`, -5.43% (inactive). `COc1ccc(CNS(=O)(=O)c2cc(-c3cc(C)no3)ccc2C(C)C)cc1`: the activity change, negative = inhibition is -31% (active). Turning to `CC(=O)c1ccc(NC(=O)C2CCN(S(=O)(=O)c3c(C)noc3/C=C/c3ccc(C)cc3)CC2)cc1`, the activity change, negative = inhibition is 0.387% (inactive).

On to `Cc1cc(-c2ccc(S(=O)(=O)N3CCc4ccccc4C3)s2)on1`, for which the activity change, negative = inhibition was -15.7% (inactive). For `COc1ccccc1/C=C/c1nc(C#N)c(NC(C)c2ccccc2)o1` (stereo unspecified) the value was 4.56% (inactive); for `CC(=O)Nc1c2c(nn1-c1ccc(C)cc1C)CS(=O)C2` (stereo unspecified), -34.5% (active).

For `COc1ccc(NC(=O)CCC(=O)Nc2nnc(C3CCCCC3)s2)cc1`, the activity change, negative = inhibition was 5.47% (inactive). The result for `Cc1cccc(OCC(O)Cn2c(=N)n(CCN3CCOCC3)c3ccccc32)c1` (stereo unspecified) reads -8.76% (inactive); that for `COc1ccccc1C(=O)NCCC(=O)NC(C)CCc1ccccc1` (stereo unspecified), -3.06% (inactive); that for `O=C(COc1ccc(Cl)cc1)NCCS(=O)(=O)N1CCN(c2ccc(F)cc2)CC1`, -39.2% (active). For `O=C1CCCc2cc(S(=O)(=O)N3CCCC(C(=O)NCc4ccccc4)C3)ccc2N1` (stereo unspecified) the value was -3.91% (inactive); for `COc1ccc(OCCn2cc(C(=O)C3CCCCC3)c3ccccc32)cc1`, 10.3% (inactive); for `O=C1C=C(c2ccc(Cl)cc2)C(=O)N1Nc1ccccc1`, -47.7% (active). Consider `CC(C)(C)NC(=O)NC(=O)COC(=O)Cc1c(F)cccc1Cl`, for which the activity change, negative = inhibition is -21% (inactive). Regarding `CCCn1c(=N)n(CC(O)COc2ccccc2OC)c2ccccc21` (stereo unspecified), the activity change, negative = inhibition is -15% (inactive). In the case of `Cc1ccc(C(=O)NC2CC(C)(C)NC(C)(C)C2)c(C)c1`, the activity change, negative = inhibition was -9.44% (inactive). The result for `Cc1ccc2nc(NC3=NCN(CCc4ccccc4)CN3)nc(C)c2c1` reads 8.22% (inactive); that for `COC(=O)c1sc2ncccc2c1-n1c(C)ccc1C`, 1.1% (inactive); that for `CC(=O)Nc1ccc(S(=O)(=O)Oc2ccc(Br)cc2C(=S)N2CCOCC2)cc1`, 0.681% (inactive). For `O=C(CSc1ccc([N+](=O)[O-])cn1)Nc1ccc(N2CCOCC2)cc1`, the activity change, negative = inhibition is 0.609% (inactive). With `O=c1cc(CCl)nc2scc(-c3ccccc3)n12`, the activity change, negative = inhibition was -12.4% (inactive). As to `COc1ccc(NC(=O)NCc2ccc3c(c2)OCO3)c(OC)c1`, the activity change, negative = inhibition was 2.8% (inactive). For `Cc1cn(C)c(CC(=O)NCc2ccccc2)c1C(=O)O` the value was 0.691% (inactive); for `O=C(Nc1ccc2ccccc2c1)Nc1ccc2snnc2c1`, -44.8% (active); for `COc1c(O)ccc2c1CN1CCc3cc4c(cc3C1C2)OCO4` (stereo unspecified), -67.5% (active). The result for `Cc1ccc(CNC(=O)Cn2c(=O)ccc3cc(S(=O)(=O)N4CCCC4)ccc32)cc1` reads 3.17% (inactive).

Consider `CCN(c1ncnc2c1cnn2-c1ccc(C)cc1)C1CCCCC1`, for which the activity change, negative = inhibition was 13.5% (inactive). Take `CC(=O)Nc1c(C)nn(-c2ccccc2)c1N1CCC(C(=O)Nc2cc(Cl)ccc2C)CC1`: the activity change, negative = inhibition was -18.9% (inactive). For the compound `COc1ccccc1N1CCN(c2ccc(=O)n(CC(=O)NCc3ccc(OC(C)C)cc3)n2)CC1`, the activity change, negative = inhibition was 23.5% (inactive). For `O=C(NCc1cccnc1)C(=O)NCC(c1cccnc1)N1CCN(c2ccccc2)CC1` (stereo unspecified) the value was 2.98% (inactive); for `CC(=O)Nc1ccc(NC(=O)CSc2nnc3c4cc(Br)ccc4n(C)c3n2)cc1`, -2.66% (inactive). For `COc1ccc(CN(C)C(=O)CC(c2ccccc2)c2ccccc2)cc1` the value was -31.6% (active); for `COc1cc2c(cc1OC)C(COc1ccc(F)cc1)N(C(=O)c1ccccc1F)CC2` (stereo unspecified), 1.87% (inactive); for `COc1ccc(NC(=O)CCN2CCCC2)c(OC)c1`, 0.848% (inactive). As for `Cc1ccc(NC(=O)CSc2nc3c([nH]c4ccccc43)c(=O)n2-c2ccccc2)c(C)c1`, the activity change, negative = inhibition is -35.7% (active).

For the compound `COc1ccc(CCNC(=O)Cn2c(=O)n(-c3ccccc3)c(=O)c3c(C)c(C)sc32)cc1OC`, the activity change, negative = inhibition is 2.12% (inactive).

Turning to `CCc1ccc(N(CC)C(=O)CCn2cnc3onc(-c4ccc(F)cc4)c3c2=O)cc1`, the activity change, negative = inhibition is -6.1% (inactive).

As to `COc1ccc(C(=O)c2c(C)oc3cc([N+](=O)[O-])c(O)c([N+](=O)[O-])c23)cc1`, the activity change, negative = inhibition is 12.5% (inactive).

Turning to `CCC(=O)N1CCN(c2ccccc2NC(=O)COc2cccc(C)c2C)CC1`, the activity change, negative = inhibition was 3.4% (inactive). The result for `O=C(Nc1ccccc1F)C(c1ccccc1)N1Cc2ccccc2C1=O` (stereo unspecified) reads -0.199% (inactive); that for `COc1cccc(NC(=O)Cn2c(=O)cc(C)c3c(C)nn(-c4cccc(F)c4)c32)c1`, 11.7% (inactive). For `O=S(=O)(c1ccc2c(c1)OCCO2)N1CCN(S(=O)(=O)c2cc(F)ccc2F)CC1` the value was -3.7% (inactive); for `Cc1nnc(SC(C)C(=O)Nc2ccc(S(=O)(=O)NC3CCCCC3)cc2)s1` (stereo unspecified), -34.5% (active). For the compound `CCc1ccc(-n2nc(C)c3c(C)cc(=O)n(CC(=O)Nc4ccc(F)cc4C)c32)cc1`, the activity change, negative = inhibition was -6.21% (inactive). On to `CCOc1ccccc1CNC(=O)c1ccc2c(c1)nc1n2CCC(C)C1` (stereo unspecified), for which the activity change, negative = inhibition is -12.2% (inactive).

Consider `O=S(=O)(NCC1CC1)c1ccc(F)c(Cl)c1`, for which the activity change, negative = inhibition is -3.94% (inactive). For `COc1ccc(NC(=O)c2sc3nc(-c4cc5cccc(OC)c5oc4=O)[nH]c(=O)c3c2C)cc1` the value was 7.97% (inactive). With `Cc1ccc(S(=O)(=O)c2nc(-c3ccco3)oc2SCC(=O)Nc2ccc(F)cc2)cc1`, the activity change, negative = inhibition was -3.5% (inactive). For `COc1ccc(-c2nnc(SCC(=O)Nc3ccc(C(C)C)cc3)nc2-c2ccc(OC)c(OC)c2)cc1OC` the value was -19.7% (inactive); for `c1ccc(-c2csc(N3CCc4ccccc4C3)n2)cc1`, 4.74% (inactive). Consider `COc1cccc2[nH]c(C(=O)NCCc3ccccc3)cc12`, for which the activity change, negative = inhibition was -6.46% (inactive). Regarding `CC(C)CCNC(=O)CCNS(=O)(=O)c1ccc(Cl)cc1`, the activity change, negative = inhibition is -17.7% (inactive). In the case of `CC1=NN(C(=O)CCCc2ccccc2)C(O)(C(F)(F)F)C1` (stereo unspecified), the activity change, negative = inhibition was -32.5% (active). The result for `O=C(CSc1ncc(-c2ccccc2)[nH]1)Nc1ccc(F)cc1F` reads -8.22% (inactive). Take `CCOc1ccc(OCc2ccc(C(=O)Nc3cccc(C)n3)o2)cc1`: the activity change, negative = inhibition is 1.17% (inactive).

As for `O=C(NC1CCN(Cc2ccccc2)CC1)c1ccc(Oc2cc(Cl)cc(Cl)c2)o1`, the activity change, negative = inhibition was -10.1% (inactive).

Regarding `CSc1ccc(CCNC(=O)c2ccc3c(c2)nc2n3CCOC2)cc1`, the activity change, negative = inhibition was 11.3% (inactive). As to `COc1ccc(C(=O)C2CCCN(S(=O)(=O)c3cccc(C)c3)C2)c(C)c1` (stereo unspecified), the activity change, negative = inhibition is 2.24% (inactive).

With `COc1ccc(C)cc1-n1c(-c2ccc(C)cc2)cc2c1CC(C)(C)CC2=O`, the activity change, negative = inhibition is 12.6% (inactive).

`COc1ccccc1-c1cc2nc(C)c(CCC(=O)NC3CCCCC3)c(C)n2n1`: the activity change, negative = inhibition is 2.22% (inactive). Turning to `NC(=O)C1(C(N)=O)OC1c1ccc(Cl)cc1Cl` (stereo unspecified), the activity change, negative = inhibition was -18.1% (inactive). For `CCOc1ccc(-c2noc(CCC(=O)NC3CCCC3)n2)cc1OC` the value was 5.22% (inactive); for `Cn1c(=N)n(CC(O)c2cccs2)c2ccccc21` (stereo unspecified), -34.7% (active). `CN(CC(=O)Nc1cccc(C(F)(F)F)c1)S(=O)(=O)c1cccs1`: the activity change, negative = inhibition was -18.7% (inactive). Consider `COc1ccccc1CCNS(=O)(=O)c1cc2c3c(c1)C(C)C(=O)N3CCC2` (stereo unspecified), for which the activity change, negative = inhibition is -6.83% (inactive). For `CCOC(=O)Cn1c(=O)n(C2CCCCC2)c2nc(-c3cccc(OC)c3)nc(C(N)=O)c21` the value was 8.07% (inactive); for `COC(=O)c1ccc(/C=N/OCC(=O)Nc2cc(F)ccc2F)cc1`, -33% (active); for `COc1cc(NC(=O)COc2ccccc2Cl)ccc1NC(=O)C(C)C`, 0.361% (inactive). With `C#CCOCCOCCOCCNc1nc(N2CCN(C(=O)[C@H](CCC(=O)O)n3cc(C(N)CO)nn3)CC2)nc(N2CCN(C(=O)[C@H](CCCCN)n3cc(C(N)[C@H](C)CC)nn3)CC2)n1` (stereo partly specified), the activity change, negative = inhibition was -39.7% (active). For `Cc1ccc2c(c1)N(C(=O)CCC(=O)NCc1ccccc1F)CC(C)O2` (stereo unspecified) the value was -22.7% (inactive); for `CCOc1ccc(S(=O)(=O)N(CC(=O)NCCSCc2ccc(C)cc2)c2ccccc2)cc1`, -1.46% (inactive). The result for `O=C(CSc1n[nH]c(-c2cccnc2)n1)Nc1ccc(Cl)cc1` reads 24.7% (inactive); that for `Cc1nn(C)cc1CNC(=O)Nc1ccc(Cl)cc1`, 5.45% (inactive); that for `Cc1ccc(CNC(=O)COc2ccc3c(c2)CCC3)cc1`, 0.495% (inactive).

On to `CCCNC(=O)c1ccc2c(c1)ncn2-c1ccc(C)cc1C`, for which the activity change, negative = inhibition was -21.9% (inactive). In the case of `COc1ccc(N2CCN(S(=O)(=O)c3ccc(-c4coc(C)n4)cc3)CC2)cc1`, the activity change, negative = inhibition was 3.09% (inactive). With `COc1ccc(C2C(C#N)=C(/N=C/N3CCOCC3)OC3=C2C(=O)CC(C)(C)C3)cc1OC` (stereo unspecified), the activity change, negative = inhibition is 4.71% (inactive).

With `Cc1cc(C)c2nc(N(CCN(C)C)C(=O)/C=C/c3cccs3)sc2c1`, the activity change, negative = inhibition was 6.71% (inactive). For `COc1cc(OC)c(C(=O)NC2CC(C)(C)NC(C)(C)C2)cc1OC` the value was -1.99% (inactive); for `COc1ccc(C(=O)NC2CC2)cc1OC1CCN(Cc2cnn(C)c2)CC1`, -6.25% (inactive).
